Source: PubChem BioAssay (NCATS)
Records with an inconclusive call do not appear. A number with no mark means an inactive call. Calls come from the whole dose curve; as a rule, active = well fitted cell-killing curve with a large enough effect; inconclusive = small, poorly fitted or top-dose-only effect, or effect the other way; inactive = flat fitted curve, though single readings scatter. Where a SMILES comes first, the peptide text is derived from it. [ ]: non-standard residue; d: D form. ξ: configuration not given here. ξPhe(βξ-Me) = CC(c1ccccc1)C(N)C(=O)O; GABA = NCCCC(=O)O

tested on: Es-2; test: Primary qHTS to identify gynecologic anti-cancer compounds using libraries of approved drugs and bioactive compounds (AID 1345084); conditions: Gynecologic cancer cell panel viability, ATPlite luminescence, 48 h; series mostly up to 57.5 µM; activity change, negative = cytotoxicity: at the top concentration; note: nearly all actives have a fitted effect of over 55% in size
Outline: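 Measured: luminescence after ATPlite addition (15 min, RT). Exposure: 48 h, 37 C, 5% CO2.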
% is set by controls: 0 for no effect and ±100 for the full control effect.

Structure (SMILES) | activity change, negative = cytotoxicity
CC(C)C(=O)O[C@@H]1[C@@H](O)[C@@H](O[C@H]2O[C@H](CO)[C@@H](O)[C@H](O)[C@H]2O)O[C@H](CO)[C@H]1O | -10.2% [at 25.3 µM]
C=C(C(=O)O)[C@@H]1CC=C2CCC[C@H](C)[C@@]2(C)C1 | -0.647%
CC1(C)CC[C@]2(C(=O)O)CC[C@]3(C)C(=CCC4[C@@]5(C)CCC(O[C@@H]6OC[C@H](O)[C@H](O)[C@H]6O[C@@H]6O[C@H](CO)[C@@H](O)[C@H](O)[C@H]6O)[C@@](C)(CO)C5CC[C@]43C)[C@@H]2C1 (stereo partly specified) | 1.07% [at 25.3 µM]
CNc1nc(Nc2cnn([C@H]3CCN(C4COC4)C[C@@H]3F)c2Cl)ncc1C(F)(F)F | 15.2%
CCCCNC(=O)[C@@H]1Cc2ccccc2N1C(=O)[C@@H](N)CC | 4.96%
Cc1coc2c1CC1OC1(C)CCC1OC1(C)C2 (stereo unspecified) | -0.239%
COC(=O)C1C(CC(C)=O)C=CC(O)C12Oc1cc(C)cc(O)c1C2=O (stereo unspecified) | 4.99% [at 38.5 µM]
CCOC(=O)[C@H]1O[C@@H]1C(=O)N[C@@H](CC(C)C)C(=O)NCCC(C)C | -4.54%
C=C1CCC2C(C)(C)C(O)CCC2(C)C1CCC(C)CCOC(=O)CCC(=O)O (stereo unspecified) | 2.37% [at 25.3 µM]
CC1CCC2(C(=O)OC3OC(CO)C(O)C(O)C3O)CCC3(C(=O)O)C(=CCC4C5(C)CCC(OC6OC(C)C(O)C(O)C6O)C(C)(C)C5CCC43C)C2C1C (stereo unspecified) | 1.44% [at 25.3 µM]
COC1CC(=O)C23C(=O)NC(CC(C)C)C2C(C)C(C)=CC3/C=C(\C)CCC1O (stereo unspecified) | -2.01% [at 25.3 µM]
C[C@@H]1O[C@@H](O[C@H]2[C@H](OC(=O)[C@]34CCC(C)(C)C[C@H]3C3=CCC5[C@@]6(C)C[C@H](O)[C@H](O[C@@H]7O[C@H](CO[C@@H]8OC[C@H](O)[C@H](O)[C@H]8O)[C@@H](O)[C@H](O)[C@H]7O)C(C)(C)C6CC[C@@]5(C)[C@]3(C)C[C@H]4O)OC[C@@H](O)[C@@H]2O)[C@H](O)[C@H](O[C@@H]2OC[C@](O)(CO)[C@H]2O)[C@H]1O[C@@H]1OC[C@H](O)[C@H](O[C@@H]2OC[C@@H](O)[C@H](O)[C@H]2O)[C@H]1O (stereo partly specified) | -0.0559% [at 6.55 µM]
COc1cc(C)c(C(=O)O[C@H]2[C@@H](O)[C@H](n3ccc(=O)[nH]c3=O)O[C@@H]2CO)c(OC)c1 | 3.01% [at 25.3 µM]
CC(C)CC1NC(=O)C(C(C)c2ccccc2)NC(=O)C(C(C)C)NC(=O)C(C)NC(=O)CCCNC(=O)C(Cc2c[nH]c3ccccc23)NC(=O)C(C)NC1=O (stereo not drawn) (cyclo([GABA]AV[ξPhe(βξ-Me)]LAW); configuration not given here) | 8.42% [at 25.3 µM]
COc1cc(N2CCC(O)CC2)ccc1Nc1cc(Nc2ccccc2S(=O)(=O)C(C)C)c2cc[nH]c2n1 | -3.11% [at 38.5 µM]
OC[C@H]1O[C@@H](n2cnc3c2NC=NC[C@H]3O)C[C@@H]1O | -1.73%
CC1(C)C[C@H]2C3=CCC4[C@@]5(C)CC[C@H](O[C@H]6O[C@H](C(=O)O)[C@@H](O)[C@H](O)[C@H]6O[C@H]6O[C@H](CO)[C@@H](O)[C@H](O)[C@H]6O[C@@H]6O[C@H](CO)[C@@H](O)[C@H](O)[C@H]6O)[C@](C)(CO)C5CC[C@@]4(C)[C@]3(C)CC[C@@]2(C)[C@H](O[C@@H]2OC[C@H](O)[C@H](OC3O[C@H](CO)[C@@H](O)[C@H](O)[C@H]3O)[C@H]2O)[C@@H]1O (stereo partly specified) | 0.0485% [at 6.55 µM]
C[C@@H]1O[C@@H](O[C@H]2[C@H](OC(=O)[C@]34CCC(C)(C)C[C@H]3C3=CCC5[C@@]6(C)C[C@H](O)[C@H](O[C@@H]7O[C@H](CO)[C@@H](O[C@@H]8O[C@H](CO)[C@@H](O)[C@H](O)[C@H]8O)[C@H](O)[C@H]7O)[C@@](C)(CO)C6[C@H](O)C[C@@]5(C)[C@]3(C)C[C@H]4O)OC[C@H](O)[C@@H]2O)[C@H](O)[C@H](O)[C@H]1O[C@@H]1OC[C@@H](O)[C@H](O[C@@H]2OC[C@](O)(CO)[C@H]2O)[C@H]1O (stereo partly specified) | 5.24% [at 6.55 µM]
C[C@@H]1O[C@@H](OC[C@H]2O[C@@H](OCC3CCC4CC3C4(C)C)[C@H](O)[C@@H](O)[C@@H]2O)[C@H](O)[C@H](O)[C@H]1O (stereo partly specified) | 0.612% [at 25.3 µM]
Cc1ccc(C(=O)Nc2ccc(Oc3cc4cnn(C)c4cc3-c3cn[nH]c3)c(F)c2)c(=O)n1-c1ccc(F)cc1 | -21.4%
CC(C)=CCC/C(C)=C/CC/C(C)=C/CC[C@]1(C)CCc2cc(O)cc(C)c2O1 | 8.59% [at 25.3 µM]
